Compounds with a hit are over-represented: about 9.2% of the library has one in this group of screens.
ELG1 DNA repair: blocks ELG1-dependent DNA repair in HEK293T cells; HEK293T ELG1-luciferase reporter, luminescence, 16 h; DNA damage induced by 5-fluorouridine; Potency, µM (top dose mostly 46.1 µM), without a hit: at the top dose activity change, negative = inhibition, actives largely listed as inhibitors; 330,000 tested, 2.3% active; note: % is set by controls: 0 for no effect and ±100 for the full control effect; nearly all actives have a fitted effect of over 55% in size
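Reporter activity after DNA damage by 5-fluorouridine is monitored. Compound-treated cells incubate 16 hr at 37 °C, then ONE-Glo is added for 30 min before luminescence reading.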
ELG1 genotoxic: inducers of genotoxicity in HEK293T ELG1-luciferase cells; 330,000 tested, 1.3% active; HEK293T ELG1-luciferase reporter, luminescence, 16 h; Potency, µM (doses to about 46 µM), without a hit: at the highest dose activity change, positive = activation, most hits filed as activators; note: % of control where 0% means no effect; nearly all actives have a fitted effect of over 60% in size
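ELG1-luciferase HEK293T cells, 2,000/well; compound pinned in; 16 hr, 37 °C, 5% CO2; ONE-Glo, 30 min RT; luminescence on CCD imager.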
Rab9 prom act: activates the Rab9 promoter; Huh7 Rab9 promoter-luciferase reporter, luminescence, 24 h; 320,000 tested, 2.8% active; AID 485297; Potency, µM (top dose mostly 9.22 µM), inactives show at the top dose activation, negative = inhibition, actives largely listed as activators; note: % of control where 0% means no effect; nearly all actives have a fitted effect of over 60% in size
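Cell-based reporter: Huh7 stable for Rab9 promoter-driven luciferase, plated in reduced-serum medium with 10% FBS at 1500 cells/well, compound-treated 24 h at 37 °C, luminescence read after 10 min reagent.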
NPC1 prom act: NPC1 promoter activation; AID 485313; Potency, µM (highest dose often 9.22 µM), for the others: top-dose activation, hits mostly activators; 320,000 tested, 2.4% active; Huh7 NPC1 promoter luciferase reporter, 24 h; note: % of control where 0% means no effect; nearly all actives have a fitted effect of over 60% in size
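Quantitative HTS used a cell-based reporter: Huh7 cells stably bearing the NPC1 promoter upstream of luciferase were treated with compounds for 24 h, and promoter activation was read as luminescence.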
FLuc counter: inhibits or activates purified firefly luciferase, miR-21 counter-screen | purified FLuc, Km substrates, luminescence inhibition | Potency, µM (top dose mostly 57.5 µM), without a hit: at the top dose activity change, negative = inhibition, hits mostly inhibitors | P08659 | 360,000 tested, 6.9% active;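 note: plate controls were vehicle for no effect and reference inhibitor for full effect; nearly all actives have a fitted effect of over 55% in size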
Target sequence (P08659 whole entry, looked up): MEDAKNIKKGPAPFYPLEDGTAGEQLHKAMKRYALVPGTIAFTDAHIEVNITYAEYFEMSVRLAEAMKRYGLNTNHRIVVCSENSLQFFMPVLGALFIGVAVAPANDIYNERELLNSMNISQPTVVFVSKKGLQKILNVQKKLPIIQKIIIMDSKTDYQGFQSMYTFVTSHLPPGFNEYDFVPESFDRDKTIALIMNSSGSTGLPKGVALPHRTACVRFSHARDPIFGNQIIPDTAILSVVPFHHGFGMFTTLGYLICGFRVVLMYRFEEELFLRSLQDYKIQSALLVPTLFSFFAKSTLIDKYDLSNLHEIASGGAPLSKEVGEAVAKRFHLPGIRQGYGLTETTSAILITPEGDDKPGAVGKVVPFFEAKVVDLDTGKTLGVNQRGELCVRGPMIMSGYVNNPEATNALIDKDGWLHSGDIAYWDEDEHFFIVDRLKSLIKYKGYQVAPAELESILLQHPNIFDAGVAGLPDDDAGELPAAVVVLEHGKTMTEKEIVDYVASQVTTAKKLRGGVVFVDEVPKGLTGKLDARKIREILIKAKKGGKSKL
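Purified P. pyralis luciferase (10nM final) with 10uM D-luciferin and 10uM ATP (Km levels) in 50mM Tris acetate pH 7.5, 10mM Mg acetate, 0.01% Tween-20, 0.05% BSA; qHTS 6-point titration, ~60 µM downward; luminescence read.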
SMN2 splice up: increases expression of the SMN2 splice variant | HEK293 SMN2-luciferase splicing reporter, luminescence, 30-36 h | 210,000 tested, 2.8% active | Potency, µM (titrated, usually from 46.1 µM), without a hit: at the top dose activity change, positive = activation, usual class: activators | AID 1458; note: % of control where 0% means no effect; nearly all actives have a fitted effect of over 55% in size
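qHTS luciferase splicing reporter: luminescence rises when SMN2 exon 7 is included in transfected HEK293 cells. Compound exposure lasted 30-36 h at 37C, with 4.5 mM final sodium butyrate as control, followed by a ONE-Glo read.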
The depositor's hits bear a star. Calls come from the whole dose curve; as a rule, active = well fitted curve in the direction sought with a large enough effect; inconclusive = small, poorly fitted or top-dose-only effect, or another doubt; inactive = no such curve, though single readings can be large; an effect the other way counts as inactive or inconclusive. Potency is the fitted concentration of half-maximal effect.

ClC/C=C/CCl was read as SMN2 splice up 1%.
Cc1ccccc1-c1noc(-c2ccccc2C(=O)NCC2CCCO2)n1 (stereo unspecified) was read as ELG1 DNA repair 0%, ELG1 genotoxic -8%, Rab9 prom act -1%, NPC1 prom act 1% and FLuc counter 15µM*.
CCOC(=O)CSc1nc(-c2ccccc2)cc(C(F)(F)F)c1C#N was read as FLuc counter 0% and SMN2 splice up 4%.
For C[C@]12CCC3c4ccc(O)cc4CCC3C1CCC2OC(=O)CCC1CCCC1 (stereo partly specified) the results were SMN2 splice up -1%.
`CCc1ccc2oc(-c3cc(NC(=O)c4cc(OC)c(OC)c(OC)c4)ccc3O)nc2c1` gave FLuc counter 3.8µM* and SMN2 splice up -7%.
O=C(Nc1ccc(-c2cnco2)cc1)c1ccccc1 was read as ELG1 DNA repair inconclusive, ELG1 genotoxic inconclusive, Rab9 prom act 2.5µM*, NPC1 prom act 3.2µM* and FLuc counter inconclusive.
Cc1ccc2nc(-c3ccccn3)c(NC3CCCC3)n2c1 was read as ELG1 DNA repair inconclusive, ELG1 genotoxic 6%, Rab9 prom act -5%, NPC1 prom act -4% and FLuc counter -1%.
O=C(NCCN1CCN(C(=O)c2c(F)cccc2F)CC1)C(=O)Nc1ccc(Cl)cc1 was read as ELG1 DNA repair 7.3µM*, ELG1 genotoxic -9%, Rab9 prom act -5%, NPC1 prom act -1% and FLuc counter 2%.
For COc1ccc(NS(=O)(=O)c2ccc3c(c2)n(C)c(=O)c(=O)n3C)cc1Cl the results were FLuc counter -8% and SMN2 splice up -20%.
`COc1ccc2c(c1)CCc1c(C(=O)N3CCCCCC3)noc1-2` gave ELG1 DNA repair inconclusive, ELG1 genotoxic inconclusive, Rab9 prom act 2.8µM*, NPC1 prom act 1.6µM*, FLuc counter 7.6µM* and SMN2 splice up inconclusive.
CC(C)c1nnc(NC(=O)C2CCCO2)s1 (stereo unspecified) was read as ELG1 DNA repair inconclusive, ELG1 genotoxic 7%, Rab9 prom act 4%, NPC1 prom act 2% and FLuc counter -4%.
C=CCn1c(SCc2nc3cc(C(=O)OC)ccc3c(=O)[nH]2)nc2sc(CC)cc2c1=O was read as ELG1 DNA repair 8.2µM*, ELG1 genotoxic -1%, Rab9 prom act 1%, NPC1 prom act -3%, FLuc counter 1% and SMN2 splice up -5%.
For COc1cccc(Nc2c(Nc3cccc(OC)c3)c(=O)c2=O)c1 the results were ELG1 DNA repair 10%, ELG1 genotoxic 0%, Rab9 prom act -3%, NPC1 prom act -3% and FLuc counter 1%.
Screening Cn1cccc1C(=O)N1CCC2(CCN(C(=O)Nc3ccccc3)CC2)CC1 returned SMN2 splice up -4%.
Screening Cc1csc2c(=O)sc(NC(=O)c3ccc(F)cc3)nc12 returned ELG1 DNA repair 13%, ELG1 genotoxic 2%, Rab9 prom act -1%, NPC1 prom act 0% and FLuc counter 1%.
`NC(=S)N/N=C/c1cn(-c2ccccc2)nc1-c1cccnc1` gave ELG1 DNA repair 2%, ELG1 genotoxic 7%, Rab9 prom act 12%, NPC1 prom act 15% and FLuc counter 6µM*.
CCN(CC)C(=O)c1ccccc1NC(=O)c1cccc(S(=O)(=O)N(CC)CC)c1 was read as ELG1 DNA repair -21%, ELG1 genotoxic 0%, Rab9 prom act -4%, NPC1 prom act -7%, FLuc counter 1% and SMN2 splice up 0%.
